Assay results as given in the supplement of paper PMC8728848.
The sample as a whole holds a higher share of the strongest signals than the screen did.

How the values were obtained:
Test in all cases: glycan array binding signal (z-score within array); higher = stronger binding
Conditions in all cases: glycan notation: IUPAC condensed, linker removed
[1] = biological target: Fuc(a1-2)Gal(b1-3)GalNAc(b1-4)[Neu5Ac(a2-3)]Gal(b1-4)Glc
In short: (§1)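 Glycan array data came from 3228 arrays in the Consortium for Functional Glycomics database, and only arrays with an available protein sequence were kept. Glycan names were put into IUPAC-condensed notation, and columns mapping to the same glycan were averaged. The binding signal is a within-array Z-score, averaged across arrays of one protein sequence run at different concentrations or buffers and across linkers. A negative Z-score can be read as non-binding.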

[2] = biological target: Fuc(a1-2)Gal(b1-3)GlcNAc(b1-3)[Gal(b1-4)GlcNAc(b1-6)]Gal(b1-4)Glc
In short: as §1

[3] = biological target: Fuc(a1-2)Gal(b1-4)GlcNAc(b1-3)Gal(b1-4)GlcNAc
In short: as §1

[4] = biological target: Fuc(a1-2)Gal(b1-4)GlcNAc(b1-3)[Fuc(a1-3)[Gal(b1-4)]GlcNAc(b1-6)]Gal(b1-4)Glc
In short: as §1

[5] = biological target: Fuc(a1-2)Gal(b1-4)[Fuc(a1-3)]GlcNAc(b1-3)Gal(b1-4)[Fuc(a1-3)]GlcNAc
In short: as §1

[6] = biological target: Fuc(a1-2)[Gal(a1-3)]Gal(b1-4)GlcNAc(b1-3)[Fuc(a1-2)[Gal(a1-3)]Gal(b1-4)GlcNAc(b1-6)]GalNAc
In short: as §1

[7] = biological target: Fuc(a1-2)[Gal(a1-3)]Gal(b1-4)GlcNAc(b1-6)GalNAc
In short: as §1

[8] = biological target: Fuc(a1-2)[GalNAc(a1-3)]Gal(b1-3)GlcNAc(b1-2)Man(a1-3)[Fuc(a1-2)[GalNAc(a1-3)]Gal(b1-3)GlcNAc(b1-2)Man(a1-6)]Man(b1-4)GlcNAc(b1-4)GlcNAc
In short: as §1

[9] = biological target: Fuc(a1-2)[GalNAc(a1-3)]Gal(b1-4)GlcNAc(b1-3)Gal(b1-4)GlcNAc
In short: as §1

[10] = biological target: Fuc(a1-3)[Gal(b1-4)]GlcNAc(b1-2)Man(a1-3)[Fuc(a1-3)[Gal(b1-4)]GlcNAc(b1-2)Man(a1-6)]Man(b1-4)GlcNAc(b1-4)[Fuc(a1-6)]GlcNAc
In short: as §1

[11] = biological target: Fuc(a1-3)[Gal(b1-4)]GlcNAc(b1-6)GalNAc
In short: as §1

[12] = biological target: Gal(a1-3)Gal(b1-4)GlcNAc(b1-2)Man(a1-3)[Gal(a1-3)Gal(b1-4)GlcNAc(b1-2)Man(a1-6)]Man(b1-4)GlcNAc(b1-4)GlcNAc
In short: as §1

[13] = biological target: Gal(b1-3)[Fuc(a1-4)]GlcNAc
In short: as §1

[14] = biological target: Gal(b1-3)[Neu5Ac(a2-6)]GalNAc
In short: as §1

[15] = biological target: Gal(b1-4)GlcNAc(b1-2)Man(a1-3)[Gal(b1-4)GlcNAc(b1-2)Man(a1-6)]Man(b1-4)GlcNAc(b1-4)GlcNAc
In short: as §1

[16] = biological target: Gal(b1-4)GlcNAc(b1-2)Man(a1-3)[Gal(b1-4)GlcNAc(b1-2)Man(a1-6)][GlcNAc(b1-4)]Man(b1-4)GlcNAc(b1-4)[Fuc(a1-6)]GlcNAc
In short: as §1

[17] = biological target: Gal(b1-4)GlcNAc(b1-2)Man(a1-3)[GlcNAc(b1-4)][Gal(b1-4)GlcNAc(b1-2)Man(a1-6)]Man(b1-4)GlcNAc(b1-4)GlcNAc
In short: as §1

[18] = biological target: Gal(b1-4)GlcNAc(b1-2)Man(a1-6)Man(b1-4)GlcNAc(b1-4)GlcNAc
In short: as §1

[19] = biological target: Gal(b1-4)GlcNAc(b1-2)Man(a1-6)[GlcNAc(b1-2)Man(a1-3)]Man(b1-4)GlcNAc(b1-4)GlcNAc
In short: as §1

[20] = biological target: Gal(b1-4)GlcNAc(b1-3)Gal(b1-3)GalNAc
In short: as §1

[21] = biological target: Gal(b1-4)GlcNAc(b1-3)Gal(b1-4)GlcNAc(b1-3)Gal(b1-4)GlcNAc(b1-2)[Gal(b1-4)GlcNAc(b1-3)Gal(b1-4)GlcNAc(b1-3)Gal(b1-4)GlcNAc(b1-6)]Man(a1-6)[Gal(b1-4)GlcNAc(b1-3)Gal(b1-4)GlcNAc(b1-3)Gal(b1-4)GlcNAc(b1-2)Man(a1-3)]Man(b1-4)GlcNAc(b1-4)[Fuc(a1-6)]GlcNAc
In short: as §1

[22] = biological target: Gal(b1-4)GlcNAc(b1-3)Gal(b1-4)GlcNAc(b1-3)GalNAc
In short: as §1

Gal6S(b1-4)Glc = biological target: Gal6S(b1-4)Glc
In short: as §1

Gal6S(b1-4)GlcNAc = biological target: Gal6S(b1-4)GlcNAc
In short: as §1

[23] = biological target: GlcNAc(a1-3)Gal(b1-4)GlcNAc
In short: as §1

[24] = biological target: GlcNAc(a1-4)Gal(b1-4)GlcNAc
In short: as §1

[25] = biological target: GlcNAc(a1-4)Gal(b1-4)GlcNAc(b1-3)Gal(b1-4)Glc
In short: as §1

[26] = biological target: GlcNAc(a1-4)Gal(b1-4)GlcNAc(b1-3)Gal(b1-4)GlcNAc
In short: as §1

[27] = biological target: GlcNAc(a1-4)Gal(b1-4)GlcNAc(b1-3)Gal(b1-4)GlcNAc(b1-3)Gal(b1-4)GlcNAc
In short: as §1

[28] = biological target: GlcNAc(a1-4)Gal(b1-4)GlcNAc(b1-3)Gal(b1-4)[Fuc(a1-3)]GlcNAc(b1-3)Gal(b1-4)[Fuc(a1-3)]GlcNAc
In short: as §1

[29] = biological target: GlcNAc(b1-2)Man(a1-3)[GlcNAc(b1-2)Man(a1-6)]Man(b1-4)GlcNAc(b1-4)GlcNAc
In short: as §1

[30] = biological target: GlcNAc(b1-2)[GlcNAc(b1-4)]Man(a1-3)[GlcNAc(b1-2)Man(a1-6)]Man(b1-4)GlcNAc(b1-4)GlcNAc
In short: as §1

[31] = biological target: GlcNAc(b1-2)[GlcNAc(b1-6)]Man(a1-6)[GlcNAc(b1-2)Man(a1-3)]Man(b1-4)GlcNAc(b1-4)GlcNAc
In short: as §1

[32] = biological target: GlcNAc(b1-2)[GlcNAc(b1-6)]Man(a1-6)[GlcNAc(b1-2)Man(a1-3)]Man(b1-4)GlcNAc(b1-4)[Fuc(a1-6)]GlcNAc
In short: as §1

[33] = biological target: GlcNAc(b1-3)Gal(b1-4)GlcNAc(b1-2)[GlcNAc(b1-3)Gal(b1-4)GlcNAc(b1-6)]Man(a1-6)[GlcNAc(b1-3)Gal(b1-4)GlcNAc(b1-2)Man(a1-3)]Man(b1-4)GlcNAc(b1-4)GlcNAc
In short: as §1

[34] = biological target: GlcNAc(b1-3)Gal(b1-4)GlcNAc(b1-6)[GlcNAc(b1-3)]Gal(b1-4)GlcNAc
In short: as §1

GlcNAc(b1-3)GalNAc = biological target: GlcNAc(b1-3)GalNAc
In short: as §1

GlcNAc(b1-6)GalNAc = biological target: GlcNAc(b1-6)GalNAc
In short: as §1

[35] = biological target: Man(a1-2)Man(a1-3)[Man(a1-2)Man(a1-6)]Man(a1-6)[Man(a1-2)Man(a1-2)Man(a1-3)]Man(b1-4)GlcNAc(b1-4)GlcNAc
In short: as §1

[36] = biological target: Man(a1-2)Man(a1-6)[Man(a1-3)]Man(a1-6)[Man(a1-2)Man(a1-2)Man(a1-3)]Man
In short: as §1

[37] = biological target: Neu5Ac(a2-3)Gal(b1-3)GalNAc(b1-4)Gal(b1-4)Glc
In short: as §1

[38] = biological target: Neu5Ac(a2-3)Gal(b1-3)GlcNAc(b1-3)Gal(b1-4)GlcNAc
In short: as §1

[39] = biological target: Neu5Ac(a2-3)Gal(b1-3)[Fuc(a1-4)]GlcNAc
In short: as §1

[40] = biological target: Neu5Ac(a2-3)Gal(b1-4)GlcNAc(b1-2)Man
In short: as §1

[41] = biological target: Neu5Ac(a2-3)Gal(b1-4)GlcNAc(b1-3)Gal(b1-4)GlcNAc(b1-3)GalNAc
In short: as §1

[42] = biological target: Neu5Ac(a2-3)Gal(b1-4)GlcNAc(b1-3)Gal(b1-4)GlcNAc(b1-6)[Gal(b1-3)]GalNAc
In short: as §1

[43] = biological target: Neu5Ac(a2-3)Gal(b1-4)GlcNAc(b1-6)GalNAc
In short: as §1

[44] = biological target: Neu5Ac(a2-3)Gal(b1-4)[Fuc(a1-3)]GlcNAc(b1-2)Man
In short: as §1

[45] = biological target: Neu5Ac(a2-3)Gal(b1-4)[Fuc(a1-3)]GlcNAc(b1-3)Gal
In short: as §1

[46] = biological target: Neu5Ac(a2-3)Gal(b1-4)[Fuc(a1-3)]GlcNAc(b1-3)Gal(b1-4)GlcNAc
In short: as §1

[47] = biological target: Neu5Ac(a2-3)Gal6S(b1-4)[Fuc(a1-3)]GlcNAc
In short: as §1

[48] = biological target: Neu5Ac(a2-6)Gal(b1-4)GlcNAc(b1-2)Man(a1-3)Man(b1-4)GlcNAc(b1-4)GlcNAc
In short: as §1

[49] = biological target: Neu5Ac(a2-6)Gal(b1-4)GlcNAc(b1-2)Man(a1-3)[Neu5Ac(a2-3)Gal(b1-4)GlcNAc(b1-2)Man(a1-6)]Man(b1-4)GlcNAc(b1-4)GlcNAc
In short: as §1

[50] = biological target: Neu5Ac(a2-6)Gal(b1-4)GlcNAc(b1-3)[Neu5Ac(a2-6)Gal(b1-4)GlcNAc(b1-6)]GalNAc
In short: as §1

[51] = biological target: Neu5Ac9Ac(a2-3)Gal(b1-4)GlcNAc
In short: as §1

[52] = biological target: Neu5Gc(a2-3)Gal(b1-3)GlcNAc
In short: as §1

Neu5Gc(a2-3)Gal(b1-4)Glc = biological target: Neu5Gc(a2-3)Gal(b1-4)Glc
In short: as §1

B1: SSR1 (Sclerotium rolfsii), A0A0M3KL30 (protein)
chain: TYKITVRVYQTNPDAFFHPVEKTVWKYANGGTWTITDDQHVLTMGGSGTSGTLRFHADNGESFTATFGVHNYKRWCDIVTNLAADETGMVINQQYYSQKNREEARERQLSNYQVKNAKGRNFQIVYTEAEGNDLHANLIIG
- glycan array binding signal (z-score) [1]: -0.338
- glycan array binding signal (z-score) [2]: -0.321
- glycan array binding signal (z-score) [3]: -0.335
- glycan array binding signal (z-score) [4]: -0.328
- glycan array binding signal (z-score) [5]: -0.306
- glycan array binding signal (z-score) [6]: -0.325
- glycan array binding signal (z-score) [7]: -0.34
- glycan array binding signal (z-score) [8]: 0.338
- glycan array binding signal (z-score) [9]: 0.292
- glycan array binding signal (z-score) [10]: -0.33
- glycan array binding signal (z-score) [11]: -0.33
- glycan array binding signal (z-score) [12]: -0.321
- glycan array binding signal (z-score) [13]: -0.333
- glycan array binding signal (z-score) [14]: 0.823
- glycan array binding signal (z-score) [15]: -0.338
- glycan array binding signal (z-score) [16]: -0.334
- glycan array binding signal (z-score) [17]: -0.342
- glycan array binding signal (z-score) [18]: -0.337
- glycan array binding signal (z-score) [19]: 3.01
- glycan array binding signal (z-score) [20]: 1.12
- glycan array binding signal (z-score) [21]: -0.33
- glycan array binding signal (z-score) [22]: 0.602
- glycan array binding signal (z-score) (Gal6S(b1-4)Glc): -0.323
- glycan array binding signal (z-score) (Gal6S(b1-4)GlcNAc): -0.336
- glycan array binding signal (z-score) [23]: 3.12
- glycan array binding signal (z-score) [24]: 3.11
- glycan array binding signal (z-score) [25]: 3.37
- glycan array binding signal (z-score) [26]: 4.43
- glycan array binding signal (z-score) [27]: 6.33
- glycan array binding signal (z-score) [28]: 3.01
- glycan array binding signal (z-score) [29]: 5.28
- glycan array binding signal (z-score) [30]: 3.04
- glycan array binding signal (z-score) [31]: 3.93
- glycan array binding signal (z-score) [32]: 3.66
- glycan array binding signal (z-score) [33]: 1.32
- glycan array binding signal (z-score) [34]: 0.953
- glycan array binding signal (z-score) (GlcNAc(b1-3)GalNAc): 0.954
- glycan array binding signal (z-score) (GlcNAc(b1-6)GalNAc): 1.03
- glycan array binding signal (z-score) [35]: -0.548
- glycan array binding signal (z-score) [36]: -0.348
- glycan array binding signal (z-score) [37]: -0.271
- glycan array binding signal (z-score) [38]: -0.343
- glycan array binding signal (z-score) [39]: -0.341
- glycan array binding signal (z-score) [40]: -0.313
- glycan array binding signal (z-score) [41]: 0.407
- glycan array binding signal (z-score) [42]: 1.06
- glycan array binding signal (z-score) [43]: -0.334
- glycan array binding signal (z-score) [44]: -0.374
- glycan array binding signal (z-score) [45]: -0.342
- glycan array binding signal (z-score) [46]: -0.324
- glycan array binding signal (z-score) [47]: -0.349
- glycan array binding signal (z-score) [48]: -0.341
- glycan array binding signal (z-score) [49]: -0.339
- glycan array binding signal (z-score) [50]: -0.297
- glycan array binding signal (z-score) [51]: -0.27
- glycan array binding signal (z-score) [52]: -0.329
- glycan array binding signal (z-score) (Neu5Gc(a2-3)Gal(b1-4)Glc): -0.278
